Rows were chosen to be rich in hits. Some 3.1% of all compounds tested hit in one or more screens of this group.
S-ASM inh: Inhibitors of Secretory Acid Sphingomyelinase (S-ASM): qHTS; Potency, µM (highest dose often 57.5 µM), inactives show at the top dose activity change, negative = inhibition, most hits filed as inhibitors; placental ASM, HMU-PC fluorogenic substrate, 60 min; 340,000 tested, 0.006% active
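Human placenta-derived ASM preincubated with compound 10 min at room temperature, then reacted with 9 uM (final) fluorogenic HMU-PC substrate for 60 min at 37 C. Stop solution raises pH to 10; fluorescence read at Ex 386/Em 447 nm.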
VDR inh: Inhibitors of the vitamin D receptor (VDR): qHTS; Vitamin D3 receptor (Homo sapiens), P11473; VDR-SRC2-3 peptide fluorescence polarization, 2 h; Potency, µM, inactives show max response, negative = inhibition, hits mostly inhibitors; 400,000 tested, 0.93% active; AID 504847, 2011; note: % is set by controls: 0 for no effect and ±100 for the full control effect
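Measured by FP: displacement of SRC2-3 coactivator peptide from VDR by library compounds, following a two-hour ambient incubation.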
TDP1 block: qHTS Assay for Inhibitors of Tyrosyl-DNA Phosphodiesterase (TDP1) | AID 485290, 2010 | Tyrosyl-DNA phosphodiesterase 1 (Homo sapiens), Q9NUW8 | recombinant TDP1, AlphaScreen DNA substrate cleavage | Potency, µM (top dose mostly 130 µM), for inactives: at the top dose activity change, negative = inhibition, most hits filed as inhibitors | 350,000 tested, 0.28% active; note: % is set by controls: 0 for no effect and ±100 for the full control effect; nearly all actives have a fitted effect of over 40% in size
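Here, a 5' biotin and 3' phosphotyrosine-FITC DNA oligonucleotide reports Tdp1 activity: intact substrate bridges AlphaScreen beads, while cleavage leaves a 3' phosphate and drops signal. All incubations at room temperature.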
Pin1 inhibitor: qHTS Assay to Find Inhibitors of Pin1; 390,000 tested, 0.009% active; Potency, µM (top dose mostly 115 µM), without a hit: at the highest dose activity, negative = inhibition, usual class: inhibitors; Peptidyl-prolyl cis-trans isomerase NIMA-interacting 1 (Homo sapiens), Q13526; AID 504891, 2011; Pin1 FP peptide displacement, HiFluor488, 10 min; active = well fitted inhibition curve with a large enough effect in the polarisation, with a control signal flat, not every such curve was filed as active; inconclusive = small, poorly fitted or top-dose-only effect, or effect the other way, or a change in a side signal; inactive = no such curve, though single readings can be large or run the other way; the % refers to the polarisation; note: % is set by controls: 0 for no effect and ±100 for the full control effect
Tb PFK block: qHTS Assay to Find Inhibitors of T. brucei phosphofructokinase | ATP-dependent 6-phosphofructokinase (Trypanosoma brucei brucei), O15648 | T. brucei PFK, ADP-Glo luminescence | Potency, µM (doses to about 57.5 µM), for the others: at the top dose activity, negative = inhibition, hits mostly inhibitors | 330,000 tested, 0.17% active | AID 485367, 2010;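 note: 0% = uninhibited 1x PFK enzyme wells and -100% = no-enzyme wells; nearly all actives have a fitted effect of over 60% in size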
Target sequence (O15648 whole entry, looked up): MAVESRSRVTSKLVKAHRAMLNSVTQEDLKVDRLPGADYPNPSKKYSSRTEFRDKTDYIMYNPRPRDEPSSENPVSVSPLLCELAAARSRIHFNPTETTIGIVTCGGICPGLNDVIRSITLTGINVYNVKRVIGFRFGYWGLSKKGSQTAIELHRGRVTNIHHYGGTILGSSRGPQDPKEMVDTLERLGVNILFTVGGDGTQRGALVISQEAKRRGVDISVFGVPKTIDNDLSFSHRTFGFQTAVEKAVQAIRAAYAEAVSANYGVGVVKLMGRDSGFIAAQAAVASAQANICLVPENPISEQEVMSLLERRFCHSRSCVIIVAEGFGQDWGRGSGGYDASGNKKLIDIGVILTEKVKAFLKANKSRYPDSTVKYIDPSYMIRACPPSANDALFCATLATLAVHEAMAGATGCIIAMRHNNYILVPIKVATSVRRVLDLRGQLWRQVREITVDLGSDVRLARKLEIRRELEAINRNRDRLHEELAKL
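PFK 1.25 nM, F6P 0.5 mM, ATP 0.1 mM, 0.1 M TEA pH 8.0, 5 mM MgCl2, 0.01% Tween20, 0.1% BSA; 45 min RT. ADP-Glo readout. qHTS titration up to 57 uM; curves fitted, compounds curve-classed.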
PLK1 PBD inh: qHTS for Inhibitors of PLK1-PDB (polo-like kinase 1 - polo-box domain): Primary Screen; Plk1 PBD binding of FITC phosphopeptide, fluorescence polarization; Potency, µM, for the others: max response, negative = inhibition, actives largely listed as inhibitors; 360,000 tested, 2.8% active; note: series mostly up to about 57 µM; % is set by controls: 0 for no effect and ±100 for the full control effect; nearly all actives have a fitted effect of over 65% in size
* marks the source's active call; other numbers are inactive results. Unless noted, calls come from the whole dose curve; as a rule, active = well fitted curve in the direction sought with a large enough effect; inconclusive = small, poorly fitted or top-dose-only effect, or another doubt; inactive = no such curve, though single readings can be large; an effect the other way counts as inactive or inconclusive. Potency is the fitted concentration of half-maximal effect.

For CCCc1cc(C(N)=O)c(NC(=O)c2ccoc2C)s1 the results were S-ASM inh -0.6%, VDR inh -5.5%, TDP1 block 7.2%, Pin1 inhibitor 9.7%, Tb PFK block 3.5% and PLK1 PBD inh 29.9µM*.
N#Cc1ccccc1-c1ccc2ncnc(NCc3cccs3)c2c1 was read as VDR inh 8.9%.
For N#Cc1c2c(c(-c3ccco3)[nH]c1=O)CCCC2 the results were S-ASM inh 53.0%, VDR inh 6.7%, TDP1 block -9.8%, Pin1 inhibitor inconclusive, Tb PFK block 2.3% and PLK1 PBD inh -9.5%.
`O=C(Nc1ccccc1C(F)(F)F)NC1(C(=O)N2CCOCC2)CCCCC1` gave S-ASM inh 12.3%, VDR inh inconclusive, Pin1 inhibitor inconclusive and PLK1 PBD inh 6.7µM*.
For COc1ccc(CN=Cc2c(O)[nH]c3ccccc23)cc1 the results were S-ASM inh -2.3%, VDR inh -7.0%, TDP1 block 3.6%, Pin1 inhibitor 3.4%, Tb PFK block -0.7% and PLK1 PBD inh 21.2µM*.
O=C(CNC(=O)c1[nH]cnc1C(=O)NC(c1ccccc1)c1ccccc1)OCc1ccccc1 was read as S-ASM inh -11.8%, VDR inh -16.8%, Pin1 inhibitor -0.1%, Tb PFK block -5.9% and PLK1 PBD inh 23.8µM*.
N[C@H](C(=O)O)[C@H]1C[C@H]1C(=O)O was read as VDR inh -2.4% and TDP1 block 2.4%.
For Cc1ccc(SCC(=O)Nc2cccc(S(=O)(=O)N3CCOCC3)c2)cc1C the results were S-ASM inh -0.7%, VDR inh 41.6%, TDP1 block 0.2%, Pin1 inhibitor 4.2%, Tb PFK block 0.0% and PLK1 PBD inh -6.2%.
For CC(C)(C)NC(=S)NCc1ccco1 the results were S-ASM inh 4.4%, VDR inh 8.3%, TDP1 block -2.6%, Pin1 inhibitor -9.5%, Tb PFK block -1.5% and PLK1 PBD inh -7.3%.
COc1ccc(CC(=O)Oc2cc(C)ccc2C)cc1 was read as S-ASM inh -1.5%, VDR inh -5.9%, Pin1 inhibitor -1.8%, Tb PFK block 1.6% and PLK1 PBD inh 3.1%.
For Cc1ccc(CN(C(=O)COc2ccc(C(C)(C)C)cc2)C2CCS(=O)(=O)C2)o1 (stereo not drawn) the results were VDR inh 7.1%, TDP1 block 1.2% and Pin1 inhibitor 2.9%.
Screening O=C(C1CCC(Cn2c(=O)c3sccc3n(Cc3ccccc3)c2=O)CC1)N1CCCCC1 (stereo not drawn) returned VDR inh 2.1%, TDP1 block 4.5% and Pin1 inhibitor -6.1%.
CCOC(=O)CSC1=C(C#N)C(c2sccc2C)C(C(C)=O)=C(C)N1 (stereo not drawn) was read as S-ASM inh 4.4%, VDR inh -13.7%, TDP1 block -3.0%, Pin1 inhibitor 15.0%, Tb PFK block -3.9% and PLK1 PBD inh 26.7µM*.
`COC(=O)c1ccc(Oc2c(Cl)cccc2[N+](=O)[O-])cc1` gave S-ASM inh -1.3%, VDR inh inconclusive, TDP1 block 5.8%, Pin1 inhibitor -1.4%, Tb PFK block -2.0% and PLK1 PBD inh 21.2µM*.

Screening data deposited in PubChem BioAssay by National Center for Advancing Translational Sciences (NCATS).
